Source: PubChem BioAssay (several laboratories)
This is a sample that favours compounds with a hit; in the whole collection about 0.54% have one here.
RmlCD inh 1536: M. tuberculosis RmlC/RmlD inhibition; RmlC+RmlD coupled enzyme assay, percent inhibition; primary screen in compound mixtures; inhibition, % at 3.6 µM; 160,000 compounds, 0.03% hits; AID 1533; in the data active = inhibition mostly above about 34%, no sharp cut-off; inconclusive = no clear call, values can overlap the other calls; inactive = mostly below about 22%
DUSP3 inh: blocks human VHR1 dual specificity phosphatase; recombinant VHR phosphatase, pNPP absorbance; 290,000 compounds, 0.52% hits; inhibition, % at 13.3 µM; P51452; AID 1654; in the data active = inhibition above about 50%
Target sequence (P51452 whole entry, looked up): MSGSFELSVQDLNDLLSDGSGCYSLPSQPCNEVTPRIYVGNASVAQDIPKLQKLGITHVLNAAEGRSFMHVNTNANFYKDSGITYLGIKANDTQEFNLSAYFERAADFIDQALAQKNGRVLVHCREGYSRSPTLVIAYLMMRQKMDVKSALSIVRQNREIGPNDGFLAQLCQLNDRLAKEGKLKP
Numbers without * were called inactive; ? = inconclusive; . = no result shown.

SMILES	RmlCD inh 1536	DUSP3 inh
CSc1ccccc1OCc1cc(C(=O)NC2CCOC2)no1 (stereo not drawn)	.	-31
CCc1ccc(O)c(N=Cc2ccccc2O)c1	-8	3
O=C(Nc1ccc(-n2cnnn2)cc1)C1CCCN1C(=O)NC1CCCCC1 (stereo not drawn)	.	21
Cc1cc(C)c(C#N)c(SCCN2CCCCC2)n1	.	38
COc1ccc(CN2CCOCCOCCOCC2)cc1	8	-3
COc1ccc(OC)c(C(=O)CSc2nnc(-c3ccc(OC)c(OC)c3)o2)c1	.	0
O=C(NCCNS(=O)(=O)c1ccccc1)c1ccc([N+](=O)[O-])cc1	.	58*
O=C1CN(C(=O)CNCc2ccccc2)c2ccccc2N1	10	52*
Cc1ccc(C)c(NC(=S)N2CCCC2)c1	.	36
Cc1cc(C(=O)N/N=C/c2ccc(-c3cccc(Cl)c3Cl)o2)n[nH]1	.	51*
CCN1CCN(CCCNC(=O)c2ccc(NC(=O)C3=CSCCO3)cc2)CC1	.	52*
CN1CCC(=O)N([C@H](CC#N)c2ccccc2)CC1	.	52*
O=C1c2ccc([N+](=O)[O-])cc2C(=O)N1Cc1cccnc1	.	52*
O=C(CN(C(=O)CCC(=O)Nc1nccs1)c1ccccc1F)NCc1ccccc1	.	26
O=C(N/N=C/c1cccc(O)c1)c1cc(-c2ccc3c(c2)OCO3)n[nH]1	10	30
Cc1oc(-c2ccccc2Cl)nc1CS(=O)CC(=O)NCCc1ccccc1 (stereo not drawn)	.	2
CSc1ccccc1OCc1cc(C(=O)NC2CCc3ccccc32)no1 (stereo not drawn)	.	51*
COc1ccc(CNC(=O)c2ccccc2[N+](=O)[O-])cc1	5	20
Cc1ccccc1CN1N=C(/C=C/c2ccccc2)CCC1=O	6	8
CC1CN(c2ccc([N+](=O)[O-])c(NCCOc3ccccc3)c2)CC(C)N1 (stereo not drawn)	.	52*
CCOCCCNC(=S)N1CCCN(c2nc3cc(C)c(C)cc3cc2C#N)CC1	.	52*
COc1cc(OC)c(-c2c3cc(O)c(=O)cc-3oc3cc(O)c(O)cc23)cc1OC	-6	7
O=C(CNc1cccc(C(F)(F)F)c1)N/N=C/C1CCCCC1	1	2
CCC(=O)N1N=C(c2ccccc2)CC1c1ccccc1 (stereo not drawn)	.	6
O=C(Oc1c(CN2CCOCC2)cc(Cl)c2cccnc12)c1ccccc1Cl	-12	13
SMILES	RmlCD inh 1536	DUSP3 inh
Cc1cc(C)c2sc(N)nc2c1	0	23
Cc1ccccc1OCC(=O)NCCNC(=O)c1ccccn1	.	54*
COc1ccccc1-n1nnnc1SCC(=O)Nc1ccc(C)c(N)c1	.	-19
CC(/C=N/NC(=O)c1cccs1)=C\c1ccco1	8	51*
CCOC(=O)N1CCC(N2CCN(S(=O)(=O)c3ccc(NC(C)=O)cc3)CC2)CC1	-5	15
CCn1c(SCC(=O)NC2CCCC2)nnc1-c1cccnc1	.	30
O=C(NC1CCCC1)C(c1ccccn1)N(C(=O)c1csnn1)c1ccc(F)cc1 (stereo not drawn)	.	22
CSc1ccc(CNCc2ccc3c(c2)OCO3)cc1	.	55*
O=[N+]([O-])c1cccc(/C([O-])=C(/C(=S)Nc2ccccc2)[n+]2ccccc2)c1	9	0
C=CCOc1ccc(CN(C)C(=O)CNC(=O)c2ccc(-c3ccccc3)cc2)cc1	.	2
CCc1nonc1NC(=O)c1oc2ccccc2c1C	.	50*
Cc1ccc(C(=O)N2CCN(c3ccccc3F)CC2)cc1S(=O)(=O)N1CCOCC1	1	12
O=C(NCCC(=O)N1CCC2(CC1)NCCc1[nH]cnc12)c1ccc(F)c(F)c1	.	-20
CC1Cc2cc(C3(O)C(=O)c4ccccc4C3=O)ccc2N1 (stereo not drawn)	.	-8
Cc1cccn2c(=O)c(C=Nc3ccc(Cl)cc3)c(NCCO)nc12	-2	26
CCOc1ccc(-c2noc(CCC(=O)NCCc3ccccc3)n2)cc1OC	.	18
Cc1ccc2cc(CN(CCO)Cc3nnnn3Cc3ccc(F)cc3)c(=O)[nH]c2c1	0	12
Cc1cc(C(N)=O)c2ccccc2n1	.	2
COc1ccc(C(C(=O)NCCC(C)C)N(CCO)C(=O)c2snc(C(N)=O)c2N)cc1 (stereo not drawn)	.	53*
Cc1ccc(NC(=O)Cn2ccnc2)cc1C	.	16
COc1ccc2c(c1)CCc1c(C(=O)N(C)c3ccccc3)noc1-2	-9	54*
CCCc1cc(=O)oc2c(CN(CC)CC)c(O)c(Cl)cc12	-7	-6
O=C(NC1CCCC1)C1CCN(C(=O)NCc2ccccc2)CC1	-13	54*
C=CCc1cccc2cc(C(=O)Nc3ccc(F)cc3)c(=O)oc12	.	1
C=CCN1C(=O)/C(=C2/Sc3ccccc3N2CC)SC1=S	.	11
SMILES	RmlCD inh 1536	DUSP3 inh
O=C(c1ccco1)N1CCN(C(=O)c2oc(=O)c3ccccc3c2-c2ccccc2)CC1	6	0
O=C(O)/C=C\C(=O)Nc1ccc(N2CCN(c3cccc(Cl)c3)CC2)cc1	.	57*
CC(C)OC(=O)CN1C(=O)S/C(=C/c2ccc(N3CCCCC3)o2)C1=O	-7	-15
Cn1c(SCC(=O)Nc2ccc(NC(=O)c3ccccc3)cc2)nnc1-c1ccncc1	.	52*
O=C(O)CCSCC(=O)Nc1c(C(=O)C2CC2)oc2ccccc12	.	-1
COc1ccc(C2Nc3ccccc3C(=O)N2NC(C)=O)c(OC)c1 (stereo not drawn)	.	53*
O=S(=O)(c1ccc(F)c(F)c1)N1CCN(CCc2ccccc2)CC1	.	17
COCCNC(=S)N1CCc2cc(OC)c(OC)cc2C1c1cccs1 (stereo not drawn)	0	-14
O=C(Nc1ccc(Br)cc1)c1cccc(N2C(=O)C3CCCCC3C2=O)c1 (stereo not drawn)	.	17
CCN(CC)S(=O)(=O)c1ccc(NC(=O)CSc2cccc[n+]2[O-])cc1	-2	52*
COc1ccc(Nc2ncnc3c2c(C)c(C)n3CCCN(C)C)cc1	.	10
Cc1ccc(NC(=S)NC(C)CCc2ccccc2)cc1C (stereo not drawn)	.	-14
O=C1CSC(c2cccc([N+](=O)[O-])c2)N1c1ccc(O)cc1 (stereo not drawn)	25	-6
CCC(=O)Nc1c2c(nn1-c1ccccc1C)CSC2	19	13
CSc1ccc(C(=O)C2CCCN(Cc3cccnc3)C2)cc1 (stereo not drawn)	.	58*
CC(C)[C@H](NC(=O)N1CC(=O)Nc2ccccc21)C(=O)Nc1nccs1	.	-7
N/C(Cc1ccc([N+](=O)[O-])cc1)=N\OC(=O)c1ccccc1F	3	57*
CC1CCN(Cc2c(C(=O)N/N=C/c3cccc(C(F)(F)F)c3)nnn2-c2nonc2N)CC1	.	10
Cc1nc2ccccc2c(=O)n1NC(=O)c1cccc([N+](=O)[O-])c1	.	5
